According to PubChem BioAssay AID743255 (National Center for Advancing Translational Sciences (NCATS), 2014):
Hit rate of the full screen: of about 390,000 compounds, about 910 (0.23%) were called active. Inconclusive results (about 5%) are left out. Calls follow the shape of the dose curve; as a rule, active = well fitted inhibition curve with a large enough effect; inconclusive = small, poorly fitted or top-dose-only effect; inactive = no such curve, though single readings can be large or run the other way. The full list was thinned out, with actives kept by preference.

target: Ubiquitin carboxyl-terminal hydrolase 1 (Homo sapiens) (UniProt O94782); assay: Inhibitors of USP1/UAF1: Primary Screen; settings: recombinant USP1/UAF1, Ub-Rhodamine cleavage fluorescence; series mostly up to 57.1 µM; activity change, negative = inhibition: at the top concentration; also: nearly all actives have a fitted effect of over 60% in size
Sequence (O94782 whole entry, looked up): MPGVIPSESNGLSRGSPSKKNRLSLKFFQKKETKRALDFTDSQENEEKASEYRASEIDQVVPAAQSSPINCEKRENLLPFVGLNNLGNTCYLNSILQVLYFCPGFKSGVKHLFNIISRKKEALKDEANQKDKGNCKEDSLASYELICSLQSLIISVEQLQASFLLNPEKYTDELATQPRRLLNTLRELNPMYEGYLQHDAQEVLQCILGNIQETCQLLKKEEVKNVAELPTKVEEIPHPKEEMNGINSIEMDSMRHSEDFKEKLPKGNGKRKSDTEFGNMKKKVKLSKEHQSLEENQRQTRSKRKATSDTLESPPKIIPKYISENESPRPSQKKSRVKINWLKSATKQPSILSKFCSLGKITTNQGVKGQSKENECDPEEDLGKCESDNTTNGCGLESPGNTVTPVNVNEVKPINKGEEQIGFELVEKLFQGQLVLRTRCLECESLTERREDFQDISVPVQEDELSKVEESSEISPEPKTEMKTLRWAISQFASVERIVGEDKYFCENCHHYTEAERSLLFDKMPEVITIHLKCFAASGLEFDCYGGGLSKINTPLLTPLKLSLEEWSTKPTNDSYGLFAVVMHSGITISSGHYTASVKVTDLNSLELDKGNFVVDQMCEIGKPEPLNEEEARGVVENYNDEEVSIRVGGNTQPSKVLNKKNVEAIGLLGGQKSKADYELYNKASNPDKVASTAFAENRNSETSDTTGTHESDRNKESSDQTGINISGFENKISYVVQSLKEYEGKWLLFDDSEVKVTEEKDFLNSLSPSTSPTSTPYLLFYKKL
Text: Deubiquitinating enzymes (DUBs) are a class of enzymes that can cleave isopeptide bond formed between the C-terminal carboxylate of ubiquitin and a lysine side-chain amino group on the target protein. Among them, ubiquitin specific proteases (USPs) constitute the largest DUB family. Human USPs are emerging as promising targets for pharmacological intervention because of their connection to a number of human diseases, including prostate, colon and breast cancer (1, 2), pediatric acute lymphoblastic leukemia (3), and familial cylindromatosis (4). The advantage of inhibiting USPs lies in the potential specificity of therapeutic intervention that can lead to better efficacy and reduce nonspecific side effects. In a collaboration between the University of Delaware and the NIH Chemical Genomics Center, a high-throughput screen assay was developed to screen for USP1/UAF1 inhibitors. This miniaturized assay has a fluorescent read-out and is used to screen the NIH Molecular Libraries Small Molecule Repository (MLSMR) in order to identify a small molecule that inhibits USP1. NIH Chemical Genomics Center [NCGC] NIH Molecular Libraries Probe Centers Network [MLPCN] MLPCN Grant: DA030552 Assay Submitter (PI): Zhihao Zhuang, University of Delaware 1. Priolo, C., et al. (2006) The isopeptidase USP2a protects human prostate cancer from apoptosis. Cancer Res 66, 8625-8632 2. Popov, N., et al. (2007) The ubiquitin-specific protease USP28 is required for MYC stability. Nat Cell Biol 9, 765-774 3. De Pitta, C., et al. (2005) A leukemia-enriched cDNA microarray platform identifies new transcripts with relevance to the biology of pediatric acute lymphoblastic leukemia. Haematologica 90, 890-898 4. Kovalenko, A., et al. (2003) The tumour suppressor CYLD negatively regulates NF-kappaB signalling by deubiquitination. Nature 424, 801-805
3 microliters of reagents (buffer in columns 3 and 4 as negative control and 1nM USP1/UAF1 complex in columns 1, 2, and 5-48) are dispensed into Greiner black solid bottom 1536-well assay plates. Compounds are then transferred via Kalypsys pin tool equipped with 1536-pin array (10nl slotted pins, V&P Scientific, San Diego, CA). Following an incubation step of 15 min at room temperature, 1ul of Ub-Rho substrate (150nM final concentration) is added to initiate the reaction. The plates are immediately centrifuged at 1000 rpm for 15 seconds, and subsequently transferred to a ViewLux high-throughput CCD imager (PerkinElmer) wherein kinetic measurements of fluorescence are acquired using 480 nm excitation/540 nm emission filter set (6 reads every 60 seconds, see Table 1). All reagents are diluted in an assay buffer consisting of 50mM HEPES (pH 7.8), 0.5mM EDTA, 0.1 mg/ml BSA, 1mM TCEP, and 0.01% Tween-20.
% is scaled to controls: 0 for no effect and ±100 for the full control effect; potency is read from the fitted curve at half-maximal effect.

SMILES	Potency	activity change, negative = inhibition
CCN(C(=O)Cn1cnc2sc(C)c(S(=O)(=O)N3CCN(c4ncccn4)CC3)c2c1=O)c1ccccc1F	–	-30% (inactive)
COc1ccc(C)cc1N(CC(=O)N1CCC(C)CC1)S(=O)(=O)c1ccc(C)cc1	–	-0.585% (inactive)
CCSc1nnc(NC(=O)c2cc(=O)c3cc(C)c(C)cc3o2)s1	–	3.51% (inactive)
Clc1ccc(CSc2nncn3c2cc2occc23)cc1	–	-10.6% (inactive)
COc1ccc(OC)c(-c2noc(N3CCN(c4cc(Cl)ccc4C)CC3)n2)c1	–	-14.9% (inactive)
Cc1c(C(=O)N2CCCC2)oc2c1-c1nn(CC(=O)NCc3ccc(OC(C)C)cc3)cc1CC2	–	-23.5% (inactive)
CCC(=O)N1c2ccccc2CC1C(=O)N1CCN(c2ccccc2F)CC1 (stereo not drawn)	–	-13.4% (inactive)
Cc1cc(C)nc(NS(=O)(=O)c2ccc(NC(=O)c3cc(=O)c4ccc(C)c(C)c4o3)cc2)n1	–	-20.7% (inactive)
O=C(/C=C/c1ccc(N2CCOCC2)cc1)c1ccccc1	25.1 µM (active)	–
O=C(NCC(c1cccnc1)N1CCc2ccccc21)c1cccc(C(F)(F)F)c1 (stereo not drawn)	–	-8.98% (inactive)
COc1ccc(-c2nc(Cn3c(=O)cc(C)c4c(C)nn(-c5ccccc5)c43)c(C)o2)c(OC)c1	–	-5.06% (inactive)
CCN1C(=O)c2ccccc2S(=O)c2ccc(C(=O)NCc3ccc(F)cc3)cc21 (stereo not drawn)	–	-6.47% (inactive)
CCCN(CCC)C(=O)C1CCCN(c2ncnc3c2nc2n3CCCCC2)C1 (stereo not drawn)	–	-8.4% (inactive)
O=C(/C=C(O)/C=C/c1ccc(O)cc1)/C=C/c1ccc(O)cc1	28.2 µM (active)	–
C#CCOCCOCCOCCNc1nc(N2CCOCC2)nc(N2CCN(C(=O)[C@H](Cc3ccc(O)cc3)n3cc(CCO)nn3)CC2)n1	–	-26.5% (inactive)
Cc1cc(C)c(/C=C/c2onc(C)c2S(=O)(=O)N2CCC(C(=O)Nc3ccc(Cl)cc3C)CC2)c(C)c1	–	1.71% (inactive)
CCOc1ccccc1C(=O)NC1(C(F)(F)F)C(=O)Nc2c1c(=O)[nH]c(=O)n2-c1ccc(F)cc1 (stereo not drawn)	–	-16.2% (inactive)
CCOC(=O)CC1C(=O)NCCN1c1nc2c(C)cccn2c(=O)c1/C=C1\SC(=S)N(C(C)CC)C1=O (stereo not drawn)	8.91 µM (active)	–
O=C(CSCc1cnn(-c2ccccc2)c1-n1cccc1)NCc1ccccc1Br	–	-11.6% (inactive)
Cc1oc2ncnc(N3CCOCC3)c2c1C(=O)NCCc1ccccc1	–	-11.6% (inactive)
COc1cccc(C(=O)Nc2ccc3oc(-c4ccc5ccccc5c4)nc3c2)c1	–	-16.5% (inactive)
CCOC(=O)c1c(C)n(S(=O)(=O)c2ccc(C)cc2C)c2ccc(NS(=O)(=O)c3ccc(C)cc3C)cc12	–	-24.5% (inactive)
Cc1cccc(N2CCN(C(=O)Cn3ncc4c5ccccc5n(C)c4c3=O)CC2C)c1 (stereo not drawn)	–	-14.7% (inactive)
CCOC(=O)c1cccc(NC(=O)C(Cc2ccccc2)NS(=O)(=O)c2cccc3nsnc23)c1 (stereo not drawn)	–	-8.9% (inactive)
COc1cc(OC)c(NC(=O)c2cnc(N3CCCC3)nc2C)cc1Cl	–	-25.5% (inactive)

SMILES	Potency	activity change, negative = inhibition
O=S(=O)(NCC(c1ccco1)N1CCOCC1)c1cc(F)ccc1F (stereo not drawn)	–	-10% (inactive)
CC(=O)N(C1=C(Cl)C(=O)c2ccccc2C1=O)c1ccc(C(=O)O)cc1	14.1 µM (active)	–
CC(=O)N1C(=O)/C(=C2\SC(=S)N(NC(=O)c3ccc(O)cc3)C2=O)c2ccccc21	3.98 µM (active)	–
O=C(O)C(c1ccccc1)N1C(=O)/C(=C\c2ccc(-c3cccc(Cl)c3)o2)SC1=S (stereo not drawn)	35.5 µM (active)	–
CCN(CC)CCCC(C)n1c2nc(=O)[nH]c(=O)c-2nc2cc(Cl)ccc21 (stereo not drawn)	25.1 µM (active)	–
CCC(=O)N1c2ccccc2CC1C(=O)N1CCN(c2ccccc2)CC1 (stereo not drawn)	–	-26.3% (inactive)
Cc1ccc(Cl)cc1N1CCN(C(=O)c2cccn3c(=O)c4cc(Cl)ccc4nc23)CC1	–	-23.4% (inactive)
COc1ccc(NS(=O)(=O)c2ccc(N3CCOCC3)c(NC(=O)c3ccccc3Br)c2)cc1	–	-5.81% (inactive)
CCOC(=O)c1c(C)[nH]c(CCC(=O)Nc2ccc(OC)c(OC)c2)c1C	–	-19% (inactive)
CCOC(=O)c1c(NC(=O)/C=C/c2ccc(OC)cc2)sc2c1CCC(C)C2 (stereo not drawn)	–	31.4% (inactive)
CCCN1CCc2nc(N3CCN(C)CC3)ncc2C1	–	1.13% (inactive)
C[n+]1ccc(/C=C/c2c[nH]c3ccccc23)cc1	28.2 µM (active)	–
O=C(CCC(=O)N1CC2CCCN2c2ccccc21)NCc1ccccc1Cl (stereo not drawn)	–	-12.9% (inactive)
O=S(=O)(NCC(c1ccccc1)N1CCc2ccccc21)c1ccccc1 (stereo not drawn)	–	-27.1% (inactive)
COc1ccc(N2CCN(C3CCCCC3NS(=O)(=O)c3ccccc3)CC2)cc1 (stereo not drawn)	–	-21.5% (inactive)
O=C(CSc1nc(=O)n(Cc2cccnc2)c2c1CCC2)Nc1ccc(F)cc1F	–	-30.9% (inactive)
CN(C)S(=O)(=O)c1ccc(C(=O)N(Cc2cccnc2)c2nc3c(F)cc(F)cc3s2)cc1	–	-12.4% (inactive)
Cc1ccc(-c2nc3ccccn3c2Nc2c(C)cccc2C)o1	–	-23.3% (inactive)
O=C(CC(c1cccs1)N1Cc2ccccc2C1=O)Nc1ccc(F)c(F)c1 (stereo not drawn)	–	-15.1% (inactive)
O=C1OC(NC(=O)c2ccccc2)C(N2CCOCC2)=C1Cl (stereo not drawn)	–	-15.5% (inactive)
O=C(CCn1ccc2cc(S(=O)(=O)N3CCCC3)ccc21)NCc1cccc(Cl)c1	–	-0.0195% (inactive)
COc1ccc(Cn2ccn(CC(=O)Nc3cc(C)ccc3C)c(=O)c2=O)cc1	–	4.85% (inactive)
Nc1ccc2nc3c(=O)[nH]c(=S)[nH]c3nc2c1	28.2 µM (active)	–
CCOC(=O)C1CCCN(S(=O)(=O)c2cc(-c3cc(C)no3)ccc2OC)C1 (stereo not drawn)	–	-3.56% (inactive)
CCCCCCc1cc2cc(-c3nnc(-c4ccccc4)o3)c(=O)oc2cc1O	8.91 µM (active)	–

SMILES	Potency	activity change, negative = inhibition
COc1ccc(NC(=O)CSc2nc3ccccc3[nH]2)cc1	–	-19.5% (inactive)
N#Cc1ccc(C2=CC(=O)C[C@H](c3ccc(Cl)cc3)C2)cc1	–	-5.63% (inactive)
O=C(CCn1c(=O)c2sccc2n(Cc2ccc(F)cc2)c1=O)NCc1ccc2c(c1)OCO2	–	-8.87% (inactive)
CC(=O)N1c2ccc(S(=O)(=O)N3CCCCCC3)cc2CC1C(=O)NCc1ccccc1C (stereo not drawn)	–	-12.7% (inactive)
COc1ccc(-n2nc(C(=O)NCCc3ccc(Cl)cc3)c3c4ccccc4n(C)c3c2=O)cc1Cl	–	0.794% (inactive)
CC1=CC2=NC(=O)/C(=C/c3coc4ccccc4c3=O)C(=N)N2O1	28.2 µM (active)	–
O=c1[nH]c2cc(Br)ccc2n2cccc12	–	-11.5% (inactive)
COc1cc(OC)c(OC)cc1/C=C/c1nc2ccccc2c(=O)n1-c1ccc(Br)c(C)c1	–	-2.89% (inactive)
CC(C)(C)c1ccc(C(=O)NCC(c2ccco2)S(=O)(=O)c2ccc(F)cc2)cc1 (stereo not drawn)	–	-11.7% (inactive)
Oc1c(C=Nc2cccc3nsnc23)ccc2ccccc12	25.1 µM (active)	–
Cc1ccc(S(=O)(=O)/N=C2\C=C(NS(=O)(=O)c3ccc(C)cc3)C(=O)c3ccccc32)cc1	20 µM (active)	–
Cc1ccc(C2CCN(C(=O)c3cnn(-c4ccccc4Cl)c3C3CCN(C(=O)OC(C)(C)C)CC3)C2)cc1 (stereo not drawn)	–	-21.9% (inactive)
CC1=C(C(=O)OCC(C)C)C(c2ccc(OCc3ccccc3)cc2)N2C(=O)CCSC2=N1 (stereo not drawn)	–	-2.16% (inactive)
CC(C)NC(=O)c1nn(-c2ccccc2F)nc1CO	–	10.8% (inactive)
Cc1ccc(S(=O)(=O)N2CCCc3cc(NS(=O)(=O)c4cc(C)ccc4C)ccc32)cc1	–	-11.9% (inactive)
Cc1ccc(-c2cnc(NCc3ccc(C(C)C)cc3)n2C)cc1	–	-27.3% (inactive)
COCCN(CCOC)S(=O)(=O)c1ccc(C(=O)Nc2nc3c(s2)CCc2ccccc2-3)cc1	–	-9.11% (inactive)
Cc1ccc2cccc(NC(=O)c3ccc(OC(C)C)cc3)c2n1	–	-22.6% (inactive)
COc1ccc2c(c1)Cc1sc(NC(=O)c3ccccc3Br)nc1-2	31.6 µM (active)	–
Cc1ccccc1CNC(=O)CCc1cn(Cc2ccccc2C)c2ccccc12	–	-19.7% (inactive)
CCN1CCC(N(Cc2ccc(F)cc2)C(=O)Nc2cc(C)ccc2C)CC1	–	-12.8% (inactive)
Cc1ccc(O)c(NC(=O)c2cc(-c3ccc(F)cc3)no2)c1	–	-11.8% (inactive)
CCOc1cc(C(=O)NCCc2csc3nc(-c4ccc(C)cc4)nn23)cc(OCC)c1OCC	–	-9.17% (inactive)
Cc1ccc(CNC(=O)CSc2c3c(nc4cc(Cl)ccc24)CCCC3)cc1	–	-18.4% (inactive)
CCOC(=O)c1ccc(Nc2cc3ccccc3c(=O)[nH]2)cc1	17.8 µM (active)	–

SMILES	Potency	activity change, negative = inhibition
COc1ccc(CCNC(=O)c2cc(=O)c3c(C)cc(C)cc3o2)cc1OC	–	-23.3% (inactive)
Cc1cc(C)c(/C=C2\C(=O)Nc3ccccc32)[nH]1	25.1 µM (active)	–
COCCn1c(N)c(NCc2ccccc2)c(=O)[nH]c1=O	–	-19.4% (inactive)
CCCCNC(=O)c1cc(-c2ccc(Cl)c(Cl)c2)on1	–	-14% (inactive)
Cc1cccc(-c2nc(SCC(=O)Nc3cc(C)on3)c3c(=O)n(C)c(=O)n(C)c3n2)c1	–	-20.7% (inactive)
CCOC(=O)c1c(S(=O)(=O)N2CCCC(C(=O)NCc3ccc(F)cc3)C2)c(C)n(CC)c1C (stereo not drawn)	–	-24.5% (inactive)
COc1cccc(CNC(=O)C2CCN(S(=O)(=O)c3ccc4c(ccn4C)c3)CC2)c1	–	2.96% (inactive)
COc1ccc(CNC(=O)CS(=O)Cc2nc(-c3cccc(C)c3)oc2C)cc1 (stereo not drawn)	–	-17.1% (inactive)
Cc1ccc(S(=O)(=O)/N=S(\C)C(C)C)cc1 (stereo not drawn)	–	-16.3% (inactive)
O=C(NCC(c1ccco1)S(=O)(=O)c1cccs1)c1ccc(F)cc1 (stereo not drawn)	–	5.88% (inactive)
CN1/C(=C\C=C2\N=C(c3ccc(F)cc3)OC2=O)C(C)(C)c2ccccc21	28.2 µM (active)	–
CCCN(CCC)c1nc2c(C)cccn2c(=O)c1/C=C1/SC(=S)N(Cc2ccco2)C1=O	–	123% (inactive)
CCOc1ccc(CCNC(=O)c2ccc3c(c2)sc2nc(-c4ccc(F)cc4)cn23)cc1OCC	–	2.52% (inactive)
Cc1ccc(-c2nnc(Nc3ccc(OCC(N)=O)cc3)c3ccccc23)cc1S(=O)(=O)NCC1CCCO1 (stereo not drawn)	–	-23.5% (inactive)
CC1CCN(S(=O)(=O)c2ccc3c(c2)N(CC(=O)NCc2ccccc2Cl)C(=O)CO3)CC1	–	-20.5% (inactive)
O=C(CSc1ncc(-c2ccccc2)[nH]1)Nc1ccc(F)cc1F	–	-5.56% (inactive)
O=C(CCOc1ccccc1)N(Cc1cccnc1)c1nc2ccc(Cl)cc2s1	–	-18.1% (inactive)
Cc1ccc2c(=O)c(C(=O)c3ccc(F)cc3)cn(CC(=O)NC3CCCCC3)c2n1	–	2.13% (inactive)
CC(NC(=O)c1cc(Sc2ccc(F)cc2F)nc2ccccc12)c1ccccc1 (stereo not drawn)	–	-9.65% (inactive)
CCC(=O)N1CCc2cc(Br)cc(S(=O)(=O)Nc3ccc(C)cc3C)c21	–	-10.7% (inactive)
COc1cccc2c1cc1c(=O)n(CC(=O)N3CCN(c4cccc(Cl)c4)CC3)nc(C)n12	–	6.97% (inactive)
O=C(OCc1cc(=O)n2nc(C3CC3)sc2n1)c1ccccc1Cl	–	-4.6% (inactive)
NC(=O)c1ccc(N2CCOCC2)nc1	–	-9.85% (inactive)
